Data reported in ChEMBL document CHEMBL3988442, “University of Dundee, Small-Polar-MMV Screening Library” (2021).

What was measured:
[1] = molecular target: T1, Aspartate--tRNA(Asp/Asn) ligase (Mycobacterium tuberculosis (strain ATCC 25618 / H37Rv)) (UniProt P9WFW3); test: Assay for Asp RNA synthetase-1 from Mycobacterium tuberculosis; assay type: functional; parameters: scale not given: direction of the effect not stated beside the values; details: 30 µM; also: in the data most compounds retested in dose-response had high values
T1 sequence (whole entry): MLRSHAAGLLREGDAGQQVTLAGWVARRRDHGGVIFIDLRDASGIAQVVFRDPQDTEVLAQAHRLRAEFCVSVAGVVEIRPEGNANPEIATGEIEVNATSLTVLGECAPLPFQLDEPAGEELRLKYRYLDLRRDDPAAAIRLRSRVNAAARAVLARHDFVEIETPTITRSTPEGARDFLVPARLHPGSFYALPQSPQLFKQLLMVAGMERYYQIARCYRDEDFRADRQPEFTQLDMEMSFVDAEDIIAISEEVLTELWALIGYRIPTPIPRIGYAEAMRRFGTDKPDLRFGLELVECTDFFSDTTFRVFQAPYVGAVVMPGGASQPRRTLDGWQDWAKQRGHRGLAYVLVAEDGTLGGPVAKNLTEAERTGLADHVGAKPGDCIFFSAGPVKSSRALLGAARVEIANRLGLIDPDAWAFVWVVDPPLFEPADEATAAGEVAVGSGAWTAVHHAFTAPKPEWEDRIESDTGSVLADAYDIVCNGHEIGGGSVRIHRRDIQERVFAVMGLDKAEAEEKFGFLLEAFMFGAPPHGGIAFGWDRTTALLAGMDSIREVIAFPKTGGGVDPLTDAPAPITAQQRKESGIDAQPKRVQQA

[2] = molecular target: Shiga toxin 2 (Escherichia coli O157:H7) (UniProt P09385+P09386); test: E. coli 0.157:H7 Shiga Toxin SOP - stx2 screening assay; assay type: functional; parameters: scale not given: direction of the effect not stated beside the values; details: 30 µM

Cc1ccccc1CC(=O)N(C)C1CCCC1
Percent Effect [1]: -6.33%
Percent Effect [2]: -21%

c1ccc(C[C@H]2[C@H](N3CCOCC3)CCN2Cc2cccnc2)cc1
Percent Effect [1]: 2.33%
Percent Effect [2]: -7.76%

CC(=O)N1CCC2(CC1)C(=O)N(CC1CC1)c1ccccc12
Percent Effect [1]: -1.18%
Percent Effect [2]: -4.33%

CCOC(=O)N1CCN(Cc2ccc(OCc3nccn3C)cc2)CC1
Percent Effect [1]: -4.7%
Percent Effect [2]: -21.9%

CC(C)C(=O)N1CCCC(c2cc(C(F)F)n3ncnc3n2)C1 (centres undefined)
Percent Effect [1]: 1.92%
Percent Effect [2]: -11.7%

CN1CCCC1CNC(=O)c1nnn(-c2ccc(F)cc2)c1C1CC1 (centres undefined)
Percent Effect [1]: 3.7%
Percent Effect [2]: -26%

Cc1cc(C)n(CC2CCCN2C(=O)c2ccc3c(c2)nnn3C)n1 (centres undefined)
Percent Effect [1]: 5.23%
Percent Effect [2]: -34.8%

CC(=O)N(Cc1noc(C)n1)C1CCN(Cc2ccccc2C#N)C1 (centres undefined)
Percent Effect [1]: 2.26%
Percent Effect [2]: -3.66%

CN1CC(=O)N(c2ccsc2)CC12CCN(C(=O)c1ccccc1)C2 (centres undefined)
Percent Effect [1]: 2.85%
Percent Effect [2]: -3.66%

c1ccc(Cn2cc(CNC3CCc4ncnn4C3)cn2)cc1 (centres undefined)
Percent Effect [1]: -2.87%
Percent Effect [2]: -22.8%

N#Cc1ccc(C(=O)N2CC[C@H]3[C@@H]2CCC(=O)N3c2cccnc2)cc1
Percent Effect [1]: 2.4%
Percent Effect [2]: -9.02%

CC(C)c1cc(NCC(C)N2CCCC2)n2nccc2n1 (centres undefined)
Percent Effect [1]: 1.77%
Percent Effect [2]: -11.9%

CC(C)Nc1nc(N2CCOCC2)nc2c1CN(CC(=O)N(C)C)CC2
Percent Effect [1]: 12.1%
Percent Effect [2]: -23.6%

CN(CCOc1cccc(CN)c1)C1CCOCC1
Percent Effect [1]: -0.881%
Percent Effect [2]: -50.4%

CNc1nc2c(s1)C(c1c(F)cccc1Cl)CC(=O)N2 (centres undefined)
Percent Effect [1]: 61.3%
Percent Effect [2]: 3.13%

COc1cc(CNCc2ccnc(N3CCOCC3)c2)cc(Cl)c1OC
Percent Effect [1]: 6.73%
Percent Effect [2]: 24.1%

CN(C(=O)c1ccccc1Cl)C1CCN(c2ccccn2)CC1
Percent Effect [1]: 5.42%
Percent Effect [2]: 19.1%
